Screening results from PubChem.
Rows were chosen to be rich in hits. Some 21% of all compounds tested hit in one or more screens of this group.
Pf growth 48h: inhibits P. falciparum growth in the first generation, 48 h | P. falciparum luciferase growth in erythrocytes, 48 h | AID 504832 | hit rate 5.9% among 310,000 | Potency, µM (doses to about 28.7 µM), inactives show at the highest dose activity change, negative = inhibition, most hits filed as inhibitors; active = well fitted inhibition curve with a large enough effect; inconclusive = small, poorly fitted or top-dose-only effect, or another doubt; inactive = no such curve, though single readings can be large or run the other way; note: potency is the fitted concentration of half-maximal effect; % is set by controls: 0 for no effect and ±100 for the full control effect
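Luciferase-expressing parasites in RBCs, 2% Hct / 0.1% parasitemia final; RPMI 1640 + 0.5% Albumax; 37 C, 5% CO2, one generation; luminescence read-out, lower signal = inhibition.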
SARS PLpro yeast: SARS-CoV PLP inhibition in yeast; S. cerevisiae expressing SARS-CoV PLpro, growth rescue; Potency, µM (series often up to 32.9 µM), for the others: at the top dose activity, positive = growth rescue, usual class: activators; hit rate 0.19% among 330,000; AID 485353; note: potency is the fitted concentration of half-maximal effect; 0% is about no effect; nearly all actives have a fitted effect of over 55% in size
Pf growth 96h: P. falciparum growth inhibition at 96 hour, primary screen for plastid delayed-death inhibitors | Potency, µM (highest dose often 28.7 µM), for the others: top-dose activity change, negative = inhibition, most hits filed as inhibitors | hit rate 6.9% among 320,000 | P. falciparum luciferase reporter growth, 96 h; active = well fitted inhibition curve with a large enough effect; inconclusive = small, poorly fitted or top-dose-only effect, or another doubt; inactive = no such curve, though single readings can be large or run the other way; note: potency is the fitted concentration of half-maximal effect; % is set by controls: 0 for no effect and ±100 for the full control effect
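Luminescence readout: decreased luciferase signal marks inhibited growth of reporter-expressing P. falciparum in infected red cells (2% hematocrit, 0.05% parasitemia final), exposed to compound two generations (96 h, 37 C, 5% CO2).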
Shiga inhibitor: blocks Shiga toxin action in Vero cells. Vero cells, Shiga toxin protein synthesis inhibition reporter. inhibition, % at 38.7 µM. hit rate 9.2% among 290,000. AID 2315; in the data active = inhibition mostly above about 28%, no sharp cut-off; inactive = mostly below about 43%; note: 0% is about no effect
Cycloheximide cs: counter-screen for Shiga toxin inhibitors: cycloheximide protein synthesis inhibition; cell reporter, cycloheximide protein synthesis inhibition counterscreen; AID 2314; hit rate 12% among 300,000; max response, %; in the data active = max response mostly above about 13%, no sharp cut-off; inactive = mostly below about 14%; note: read at 38.3 µM for the half of the compounds with a filed dose; 0% is about no effect
NS1 function inh: blocks influenza NS1 protein function; Potency, µM (doses to about 46.1 µM), without a hit: top-dose activity, positive = more growth; hit rate 0.4% among 270,000; AID 2326; note: potency is the fitted concentration of half-maximal effect; actives are rising curves; nearly all actives have a fitted effect of over 50% in size
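In this qHTS, NS1 from influenza A is expressed in budding yeast, where it slows growth. Cells are switched from glucose to 2% galactose medium (pH 6.0, -URA), treated with compound, and growth recovery is read at OD600.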
* = called active by the depositor; ? = inconclusive; · = no result given; [ ] = another dose, or the depositor's remark. Unless noted, calls come from the whole dose curve.

SMILES	Pf growth 48h	SARS PLpro yeast	Pf growth 96h	Shiga inhibitor	Cycloheximide cs	NS1 function inh
CCC1CCc2sc(C(=O)NC3CCN(Cc4ccccc4)CC3)cc2C1 (stereo not given)	?	-2%	?	·	·	·
COc1ccc(-c2cc(=O)[nH][nH]2)cc1	·	11%	9%	-5	1	?
Cc1ccc(CNC(=O)C2CCC(CNS(=O)(=O)c3cccc4cccnc34)CC2)cc1 (stereo not given)	?	9%	12µM*	-7	4	8%
COc1ccc(-c2cn(CC3CCCCC3)nn2)cc1	60%	-4%	202%	17*	16*	-16%
COc1cc2c(cc1NC(=O)CC1SC(N3CCCC3)=NC1=O)oc1ccccc12 (stereo not given)	6.6µM*	-3%	1.2µM*	8	-1	-41%
S=C(Nc1cc(Cl)cc(Cl)c1)N1CCCC1	1%	?	3%	-6	-3	0%
CCCCOC(=O)Nc1nc(C)c(C(=O)OCC)s1	·	·	1.5µM*	23	12	-55%
O=C(CSc1nc2cc(Cl)ccc2s1)c1cc2ccccc2o1	19%	-12%	·	-7	-1	-65%
Cc1cc(C)n2ncc(/C(N)=N/OC(=O)Nc3ccccc3)c2n1	10%	0%	?	16	9.6*	2%
O=C(CCSCCc1ccccn1)Nc1ccc(Cl)cn1	9%	-4%	·	-11	5	0%
COc1cc(OC)cc(-c2c(C#Cc3ccsc3)c3cc(-c4ccc5c(c4)OCO5)ccc3n2C)c1	·	-3%	·	·	·	·
COc1cc(NC(=O)Cc2ccccc2)ccc1NC(=O)c1ccccc1	12%	8%	10µM*	-3	1	-13%
Cc1ccccc1-c1cnn(-c2cccc([N+](=O)[O-])c2)c1N	33%	-1%	22%	39	26*	-7%
Cn1nc(C(F)(F)F)c(C(=O)Nc2ccc(F)cc2F)c1Cl	-5%	-3%	11%	-25	-1	·
CCN1CCN(C(=O)CS(=O)(=O)Cc2nc(-c3cccc(OC)c3)oc2C)CC1	13%	-4%	1%	-6	0	-2%
CC1CCCC(C)N1/N=C/C=C/c1ccccc1[N+](=O)[O-] (stereo not given)	0%	-2%	20%	69*	38*	·
COc1ccc(OCCCC(=O)NC(C)c2ccccc2)cc1 (stereo not given)	·	-19%	9.3µM*	-11	6	-12%
COc1ccc(C(=O)NCCS(=O)(=O)N2CCOCC2)cc1	15%	?	36%	·	·	·
O=C1CS/C(=N/N=C/c2cccs2)N1	11%	-1%	15%	28	11	·
CC(=O)Nc1ccc(Nc2nnc(-c3ccc(C)c(S(=O)(=O)NCC4CCCO4)c3)c3ccccc23)cc1 (stereo not given)	1µM*	1%	1.2µM*	-11	-2	-34%
COc1ccc(Oc2c(-c3ccc(O)cc3O)n[nH]c2C)cc1	11%	7%	3%	16	-4	-13%
CCCCCN(C(=O)CCC(=O)OCc1cc(C)ccc1C)c1c(N)n(CCCC)c(=O)[nH]c1=O	11%	-1%	?	·	·	·
Cc1cc(C(=O)N/N=C/c2cccc([N+](=O)[O-])c2)c(C)n1-c1ccccc1	?	8%	?	87*	43*	-1%
CCc1cc(C(=O)NNC(=O)CCl)sc1C	1µM*	?	1.5µM*	-3	20	·
O=C(Nc1cccc2cccnc12)OC(Cl)(Cl)Cl	·	·	·	25	22*	·
Cc1ccc(S(=O)(=O)N(C)C)cc1NC(=O)C(C)N(C)Cc1sccc1C (stereo not given)	?	2%	-23%	-4	5	1%
CCN(CC)CCNC(=O)C(Oc1ccccc1)Oc1ccccc1	11%[0.00184 µM]	0%	17%	-6	-2	4%
CON(C)C(=O)CC(CNC(=O)OC(C)(C)C)c1ccc(Cl)cc1 (stereo not given)	·	0%	·	·	·	·
CCCSc1nc(SCC(=O)NCc2ccccc2)c2c3c(sc2n1)COC(C)(C)C3	?	4%	?	-2	-5	1%
NC(=S)N/N=C/c1ccc(Br)o1	?	?	0%	9	3	·
